Measured values from PubChem BioAssay (NCATS).
Values joined by “and” are separate entries in the source; they are usually repeats but may differ in a detail not shown here. Identical values can stand only once. Records with an inconclusive call do not appear. Active and inactive are the calls of the source. Unless noted, calls follow the shape of the dose curve; as a rule, active = well fitted curve in the direction sought with a large enough effect; inconclusive = small, poorly fitted or top-dose-only effect, or another doubt; inactive = no such curve, though single readings can be large; an effect the other way counts as inactive or inconclusive.

Experiments:
[1] = Cell Viability - LYMP2-006 (AID 978); conditions: LYMP2-006 lymphoblastoid cell viability, qHTS; series mostly up to 92.2 µM; also: % is scaled to controls: 0 for no effect and ±100 for the full control effect; nearly all actives have a fitted effect of over 60% in size
How it was run: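 Human lymphoblastoid cells, 2500 per well, were preincubated 5 hr at 37 C, then exposed to compounds for 24 hr at 37 C in complete medium. Viability was read as intracellular ATP by CellTiter-Glo luminescence; AC50 from Hill-equation fits of qHTS concentration-response data.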

[2] = Cell Viability - LYMP2-007 (AID 979); conditions: LYMP2-007 lymphoblastoid cell viability; series mostly up to 92.2 µM;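 also: cells exposed to compound for 24 h before reading; 0% = DMSO only and the negative end = 92 µM tetraoctylammonium bromide; nearly all actives have a fitted effect of over 60% in size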
How it was run: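 Luminescent ATP signal (CellTiter-Glo) serves as the viability read-out after 24 hr compound treatment of lymphoblastoid cells in complete medium at 37 C. Concentration-response data were fitted to the Hill equation to give AC50 values.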

[3] = Cell Viability - LYMP2-008 (AID 980); conditions: LYMP2-008 lymphoblastoid cell viability, qHTS; series mostly up to 92.2 µM; also: % is scaled to controls: 0 for no effect and ±100 for the full control effect; nearly all actives have a fitted effect of over 60% in size
How it was run: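 qHTS, human lymphoblastoid line, 2500 cells/well; 5 hr preincubation, 24 hr compound, 37 C. CellTiter-Glo ATP luminescence. AC50 via Hill equation. Tetraoctylammonium bromide positive control.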

[4] = Cell Viability - LYMP2-010 (AID 981); conditions: LYMP2-010 lymphoblastoid cell viability, qHTS; series mostly up to 92.2 µM; also: % is scaled to controls: 0 for no effect and ±100 for the full control effect; nearly all actives have a fitted effect of over 55% in size
How it was run: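 Luminescent ATP signal (CellTiter-Glo) served as the viability read-out. Cells of the human lymphoblastoid line were treated with compound over a concentration range for 24 hours at 37 C, and AC50 values came from Hill-equation modeling.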

[5] = Cell Viability - LYMP2-012 (AID 982); conditions: LYMP2-012 lymphoblastoid cell viability qHTS; series mostly up to 92.2 µM;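 also: cellular ATP by luciferase luminescence where a drop means cytotoxicity; cells exposed to compound for one day before reading; 0% = DMSO only and full loss = 92 µM tetraoctylammonium bromide; nearly all actives have a fitted effect of over 55% in size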
[6] = Cell Viability - LYMP2-014 (AID 983); conditions: LYMP2-014 lymphoblastoid cells, viability qHTS; series mostly up to 92.2 µM;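 also: plate controls were DMSO only for no effect and 92 µM tetraoctylammonium bromide for full effect; nearly all actives have a fitted effect of over 50% in size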
How it was run: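 Luminescent ATP signal (CellTiter-Glo, 30 min at room temperature) serves as the viability read-out after 24 hr compound exposure at 37 C. Cells were seeded at 2500 per well and settled 5 hr beforehand.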

[7] = Cell Viability - LYMP2-016 (AID 984); conditions: LYMP2-016 lymphoblastoid cell viability, qHTS; series mostly up to 92.2 µM; also: % is scaled to controls: 0 for no effect and ±100 for the full control effect; nearly all actives have a fitted effect of over 55% in size
How it was run: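 Human lymphoblastoid cells (LYMP2-016), 2500/well in complete medium, preincubated 5 hr at 37 C, then compound-treated 24 hr at 37 C. Intracellular ATP read by CellTiter-Glo luminescence after 30 min at room temperature; AC50 from Hill-equation concentration-response fits.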

[8] = Cell Viability - LYMP2-018 (AID 985); conditions: LYMP2-018 lymphoblastoid cells, viability (qHTS); series mostly up to 92.2 µM;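 also: plate controls were DMSO only for no effect and tetraoctylammonium bromide at 92 µM for full effect; nearly all actives have a fitted effect of over 50% in size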
How it was run: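 Luminescent ATP signal (CellTiter-Glo, read after 30 min at room temperature) reports viable cells after 24 hr compound treatment at 37 C. Concentration-response data were fitted to the standard Hill equation for AC50.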

[9] = Cell Viability - LYMP2-020 (AID 986); conditions: series mostly up to 92.2 µM;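 also: plate controls were DMSO only for no effect and tetraoctylammonium bromide at 92 µM for full effect; nearly all actives have a fitted effect of over 55% in size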
How it was run: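 Luminescent ATP signal (CellTiter-Glo, 30 min at room temperature) is the read-out after 24 h compound treatment of lymphoblastoid cells at 37 C. AC50 values come from Hill-equation fits across concentrations.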

[10] = Cell Viability - LYMP2-022 (AID 987); conditions: LYMP2-022 lymphoblastoid cell viability; series mostly up to 92.2 µM
How it was run: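 qHTS: human lymphoblastoid cells 2500/well; 5 hr 37 C; cpd added; 24 hr 37 C; CellTiter-Glo, 30 min RT; luminescence. AC50 via Hill fit; tetraoctylammonium bromide positive ctrl.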

[11] = Cell Viability - LYMP2-024 (AID 988); conditions: LYMP2-024 lymphoblastoid cell viability; series mostly up to 92.2 µM;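 also: plate controls were DMSO only for no effect and 92 µM tetraoctylammonium bromide for full effect; nearly all actives have a fitted effect of over 60% in size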
How it was run: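 Steps: seed 2500 cells/well, 5 hr 37 C; add compound, 24 hr 37 C; add CellTiter-Glo, 30 min room temperature; read luminescence. AC50 derived by Hill modelling of concentration-dependent ATP loss.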

[12] = Cell Viability - LYMP2-026 (AID 989); conditions: LYMP2-026 lymphoblastoid cell viability, qHTS; series mostly up to 92.2 µM; also: % is scaled to controls: 0 for no effect and ±100 for the full control effect; nearly all actives have a fitted effect of over 50% in size
How it was run: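 Luminescent ATP signal (CellTiter-Glo, 30 min room temperature) measures viable lymphoblastoid cells after 24 hr compound treatment at 37 C. Decreased ATP reflects acute toxicity; AC50 values come from Hill-equation modeling.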

[13] = Cell Viability - LYMP1-002 - Assay at 24 hr (AID 993); conditions: LYMP1-002 lymphoblastoid cells viability; series mostly up to 92.2 µM; also: % is scaled to controls: 0 for no effect and ±100 for the full control effect
How it was run: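 Cells plated 2500/well, 5 hr 37 C; compounds added, 24 hr 37 C; CellTiter-Glo added, 30 min RT; luminescence read. Tetraoctylammonium bromide positive control. Hill-equation AC50.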

[14] = Cell Viability - LYMP1-002 - Assay at 40 hr (AID 994); conditions: LYMP1-002 lymphoblastoid cell viability; series mostly up to 92.2 µM
How it was run: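 Luminescent ATP signal served as the viability readout, with decreases taken as toxicity. Cells were treated with compounds across a concentration range for 40 hours at 37 C, and AC50 values came from standard Hill modeling.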

[15] = qHTS Assay for Lipid Storage Modulators (AID 1519; calls by dose curve; as to activity change, negative = inhibition: % is scaled to controls: 0 for no effect and ±100 for the full control effect); conditions: Drosophila S3 cells, BODIPY lipid droplet/cell ratio, laser cytometry, cells loaded with oleic acid
How it was run: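 Cells seeded at 5,000 per well were treated with compounds over a concentration series and loaded with oleic acid (400 uM, as added). Lipid droplet fluorescence (488 nm excitation, 500-530 nm channel) was read by laser-scanning cytometry and normalized to 20 uM Triacsin C.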

[16] = molecular target: DNA repair nuclease/redox regulator APEX1 (Homo sapiens) (UniProt P27695); assay: qHTS Validation Assay for Inhibitors of the Human Apurinic/apyrimidinic Endonuclease 1 (APE1) (AID 1705; also: potency is read from the fitted curve at half-maximal effect); conditions: purified APE1 endonuclease activity, fluorescence, titration; series mostly up to 57.1 µM
How it was run: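 Human APE1 was preincubated with compound for 15 min at room temperature, then 50 nM (final) THF-abasic double-stranded DNA substrate bearing 5'-TAMRA and 3'-BHQ-2 was added. Incision-driven fluorescence rise (ex 525/em 598 nm) was read kinetically.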

[17] = Counterscreen for APE1 Inhibitors: Fluorescent Dye Displacement Validation Assay (AID 1707); conditions: fluorescent dye displacement from DNA; series mostly up to 57.1 µM;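 also: plate controls were ThO with dsDNA and no compound for no effect and ThO without dsDNA for full effect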
How it was run: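 Compounds are scored by their ability to displace Thiazole Orange (250 nM) from a 50 nM TAMRA-tagged duplex bearing a tetrahydrofuran abasic site. Buffer is 50 mM Tris-HCl pH7.5, 50mM NaCl, 2 mM MgCl2, 0.01% Tween-20.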

[18] = molecular target: Endonuclease 4 (Escherichia coli (strain K12)) (UniProt P0A6C1); assay: Counterscreen for APE1 Inhibitors: qHTS Validation Assay for Inhibitors of Endonuclease IV (AID 1708); also: potency is read from the fitted curve at half-maximal effect; conditions: E. coli endonuclease IV, DNA cleavage fluorescence
How it was run: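 qHTS concentration-response format; LOPAC1280 tested under APE1-screen conditions. 2 nM enzyme, 15 min compound preincubation at RT, then 50 nM TAMRA/BHQ-2 abasic substrate; kinetic fluorescence read, three reads at 60 s intervals.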

[19] = molecular target: Alpha-galactosidase A (Homo sapiens) (UniProt P06280); assay: Counterscreen for Glucocerebrosidase Inhibitors: qHTS Assay for Human alpha-Galactosidase at pH 4.5 (AID 992); conditions: purified enzyme, fluorogenic substrate; series mostly up to 76.9 µM; also: 0% is about no effect
How it was run: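 Quantitative HTS: compounds tested from 0.7 nM up to 77 uM against 2 nM enzyme with 80 uM 4-MU alpha-D-galactopyranoside. The 20 min room-temperature reaction is stopped with 1M NaOH/1M glycine, pH 10.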

[20] = molecular target: alpha-glucosidase (Oryza sativa, rice) (UniProt Q653V4); assay: Counterscreen for Glucocerebrosidase Inhibitors: qHTS Assay for Rice alpha-Glucosidase at pH 5.0 (AID 997); conditions: rice alpha-glucosidase enzyme activity; series mostly up to 76.9 µM;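 also: 0% = full activity with enzyme and -100% = basal without enzyme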
How it was run: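 Rice alpha-glucosidase (4 nM final) with 400 uM 4-methylumbelliferyl-alpha-D-glucopyranoside in citrate buffer pH 5.0, 20 min at room temperature, stopped at pH 10; fluorescence 365/440 nm, compounds 0.7 nM–77 uM, AC50 from Hill fits.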

[21] = measured here: cell count channel max response
[22] = measured here: lipid channel max response

Chain of Alpha-galactosidase A (Homo sapiens) (P06280 whole entry, looked up): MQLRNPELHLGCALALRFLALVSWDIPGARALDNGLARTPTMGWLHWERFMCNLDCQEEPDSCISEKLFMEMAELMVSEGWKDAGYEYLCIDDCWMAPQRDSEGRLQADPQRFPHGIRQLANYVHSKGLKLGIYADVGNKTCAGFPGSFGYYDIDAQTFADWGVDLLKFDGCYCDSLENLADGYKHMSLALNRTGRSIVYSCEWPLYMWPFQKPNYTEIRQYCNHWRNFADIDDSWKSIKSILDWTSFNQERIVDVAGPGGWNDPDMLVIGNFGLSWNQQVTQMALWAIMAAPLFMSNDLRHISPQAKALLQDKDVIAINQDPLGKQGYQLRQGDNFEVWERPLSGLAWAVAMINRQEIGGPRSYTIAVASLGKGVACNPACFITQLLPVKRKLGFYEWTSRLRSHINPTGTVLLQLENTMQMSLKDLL
Chain of DNA repair nuclease/redox regulator APEX1 (Homo sapiens) (P27695 whole entry, looked up): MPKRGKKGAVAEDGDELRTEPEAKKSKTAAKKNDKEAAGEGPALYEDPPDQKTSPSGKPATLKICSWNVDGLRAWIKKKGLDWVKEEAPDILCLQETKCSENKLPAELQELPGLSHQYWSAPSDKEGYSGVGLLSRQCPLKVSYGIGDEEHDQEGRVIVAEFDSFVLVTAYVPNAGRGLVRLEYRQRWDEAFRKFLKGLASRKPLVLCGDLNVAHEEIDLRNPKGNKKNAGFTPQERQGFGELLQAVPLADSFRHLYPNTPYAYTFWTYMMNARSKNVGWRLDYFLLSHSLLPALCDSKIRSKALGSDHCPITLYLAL

CCCCC(CC)COC(=O)c1ccc(N(C)C)cc1 (centres undefined)
inactive: outcome [1] | outcome [2] | outcome [3] | outcome [4] | outcome [5] | outcome [6] | outcome [7] | Potency [8] | Potency [9] | outcome [10] | Potency [11] | outcome [12] | outcome [13] | Potency [14]

O=C(O)c1ccc(S(=O)(=O)N(Cl)Cl)cc1
inactive: outcome [1] | outcome [2] | outcome [3] | outcome [4] | outcome [5] | outcome [6] | outcome [7] | Potency [8] | Potency [9] | outcome [10] | Potency [11] | outcome [12] | outcome [13] | Potency [14] | activity change, negative = inhibition ([15]; at 57.5 µM (top of the series)) 9.84%
34.6%: max response [15, 22]
17.1%: max response [15, 21]

Oc1ccc(Cl)cc1Cc1cc(Cl)ccc1O
inactive: outcome [13]

CC(=O)OCC1=C(C(=O)O)N2C(=O)[C@@H](NC(=O)CSc3ccncc3)[C@H]2SC1
active: Potency [16] 8.91 µM | Potency [18] 15.8 µM
inactive: outcome [17]

COc1cc([C@H]2Oc3cc([C@H]4Oc5cc(O)cc(O)c5C(=O)[C@@H]4O)ccc3O[C@@H]2CO)ccc1O
inactive: outcome [1] | outcome [2] | outcome [3] | outcome [4] | outcome [5] | outcome [6] | outcome [7] | Potency [8] | Potency [9] | outcome [10] | Potency [11] | outcome [12] | outcome [13] | Potency [14]

CN=C(N)NCCC[C@H](N)C(=O)O
inactive: outcome [19] | outcome [20] | activity change, negative = inhibition ([15]; at 57.5 µM (top of the series)) 0.0216%
-14.9%: max response [15, 21]
-15.5%: max response [15, 22]

CCCN(CCC)S(=O)(=O)c1ccc(C(=O)O)cc1
0.958% and 6.83%: max response [15, 21]
inactive: outcome [1] | outcome [2] | outcome [3] | outcome [4] | outcome [5] | outcome [6] | outcome [7] | Potency [8] | Potency [9] | outcome [10] | Potency [11] | outcome [12] | outcome [13] | Potency [14] | activity change, negative = inhibition ([15]; at 25.7 µM (top of the series)) -2.1% | activity change, negative = inhibition ([15]; at 57.5 µM (top of the series)) 1.2%
0.939% and 10.4%: max response [15, 22]

COc1cc(NS(=O)(=O)c2ccc(N)cc2)ncn1
0.606% and 6.05%: max response [15, 21]
1.51% and 9.04%: max response [15, 22]
inactive: activity change, negative = inhibition ([15]; at 25.7 µM (top of the series)) 1.08% | activity change, negative = inhibition ([15]; at 57.5 µM (top of the series)) 3.4%

C=C[C@H]1CN2CC[C@H]1C[C@@H]2[C@@H](O)c1ccnc2ccc(OC)cc12
inactive: outcome [1] | outcome [2] | outcome [3] | outcome [4] | outcome [5] | outcome [6] | outcome [7] | Potency [9] | outcome [10] | Potency [11] | outcome [12] | outcome [13] | Potency [14]
